tim23-1 inh – growth inhibitors of tim23-1 mutant yeast, primary screen, luminescence, uHTS. S. cerevisiae tim23-1 growth, BacTiter-Glo luminescence, 24 h. inhibition, % at 20 µM. 330,000 compounds, 1.3% hits. AID 463212, 2010;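 active means growth inhibition of the mutant yeast at or above 50%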;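 further: temperature-sensitive mutant grown at 25 °C; plate controls were DMSO-treated mutant yeast for no effect and medium wells lacking yeast for full effect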
MPTP inh – mitochondrial permeability transition pore inhibitors, primary screen, biochemical, isolated mouse mitochondria, absorbance. inhibition, % at 10 µM. 360,000 compounds, 1.4% hits. AID 602449, 2012. Ca2+ swelling absorbance, 30 min;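 active means inhibition of 50% or more, scaled per plate between neutral and stimulator controls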;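 further: 0% = DMSO wells given calcium and 100% = 1 mM EGTA wells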
TIM10 inh – growth inhibitors of isogenic TIM10 control yeast, primary screen, counter-screen for tim10-1 yeast inhibitor project, luminescence, uHTS | S. cerevisiae TIM10 strain growth, BacTiter-Glo luminescence, 24 h | inhibition, % at 10 µM | 330,000 compounds, 1.4% hits | AID 463195, 2010;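 active means inhibition of 40% or more at the single tested concentration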;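 further: wild-type TIM10 isogenic control strain grown at permissive 25 °C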
Mdm2-MdmX inh – inhibitors of human Mdm2-MdmX association, primary screen, cell-based, luminescence, split luciferase, SaOS-2, uHTS; SaOS-2 split-luciferase Mdm2/MdmX complementation; Protein Mdm4 (Homo sapiens) + E3 ubiquitin-protein ligase Mdm2 (Homo sapiens), …; AID 485346, 2010; inhibition, % at 8 µM; 330,000 compounds, 3% hits;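 active means inhibition of at least 50% at 8 µM in the primary screen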
Target sequence (O15151 whole entry, looked up): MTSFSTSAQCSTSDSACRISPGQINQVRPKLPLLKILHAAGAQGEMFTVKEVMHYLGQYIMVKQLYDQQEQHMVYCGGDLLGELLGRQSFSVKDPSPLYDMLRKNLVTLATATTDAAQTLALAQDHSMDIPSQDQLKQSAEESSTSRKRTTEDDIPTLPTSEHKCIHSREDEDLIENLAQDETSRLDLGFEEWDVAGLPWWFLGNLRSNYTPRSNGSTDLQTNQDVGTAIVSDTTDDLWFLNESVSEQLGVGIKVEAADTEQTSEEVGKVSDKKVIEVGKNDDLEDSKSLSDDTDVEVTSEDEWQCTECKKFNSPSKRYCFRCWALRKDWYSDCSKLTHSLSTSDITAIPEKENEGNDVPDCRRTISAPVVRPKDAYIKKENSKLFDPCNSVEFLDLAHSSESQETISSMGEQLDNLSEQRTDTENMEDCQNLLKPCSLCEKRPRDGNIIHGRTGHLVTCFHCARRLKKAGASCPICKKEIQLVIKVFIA
Target sequence (Q00987 whole entry, looked up): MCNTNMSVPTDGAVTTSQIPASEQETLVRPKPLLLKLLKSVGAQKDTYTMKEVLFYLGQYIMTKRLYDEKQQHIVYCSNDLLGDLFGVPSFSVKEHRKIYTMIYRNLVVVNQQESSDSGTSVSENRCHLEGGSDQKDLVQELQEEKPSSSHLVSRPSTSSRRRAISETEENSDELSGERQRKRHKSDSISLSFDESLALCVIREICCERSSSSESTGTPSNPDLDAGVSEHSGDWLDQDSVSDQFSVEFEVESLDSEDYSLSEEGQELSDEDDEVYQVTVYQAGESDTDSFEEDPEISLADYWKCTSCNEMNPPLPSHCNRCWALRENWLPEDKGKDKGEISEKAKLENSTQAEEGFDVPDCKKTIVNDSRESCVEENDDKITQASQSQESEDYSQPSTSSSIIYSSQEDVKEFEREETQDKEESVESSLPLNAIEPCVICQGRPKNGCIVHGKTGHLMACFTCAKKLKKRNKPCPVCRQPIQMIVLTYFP
tim10-1 inh – growth inhibitors of tim10-1 mutant yeast, primary screen, luminescence, uHTS. S. cerevisiae tim10-1 ts strain growth, BacTiter-Glo, 24 h. inhibition, % at 20 µM. 330,000 compounds, 2.2% hits. AID 463190, 2010;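 active means inhibition of at least 40%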;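 further: mutant grown at 25 °C; 0% = DMSO wells with yeast and 100% = wells holding no yeast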
tim10-1 conf – growth inhibitors of tim10-1 mutant yeast, confirmation, single concentration, luminescence, S. cerevisiae. inhibition, % at 20 µM. shares compounds with tim10-1 inh. S. cerevisiae tim10-1 ts strain growth, BacTiter-Glo, 24 h. 7,400 compounds, 56% hits;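 active means inhibition of yeast growth at or above a set limit in either of two repeat tests at 20 µM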;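 further: tim10-1 mutant grown at permissive 25 °C to find synthetic lethal compounds; 0% = DMSO yeast wells and 100% = medium wells without yeast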
tim10 confirm – growth inhibitors of wild-type TIM10 yeast, confirmation, counter-screen for tim10-1 synthetic lethality project, single concentration, luminescence, S. cerevisiae; shares compounds with TIM10 inh; S. cerevisiae tim10 strain growth, BacTiter-Glo luminescence, 24 h; inhibition, % at 10 µM; 4,600 compounds, 63% hits; AID 463215, 2010;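 active means inhibition of yeast growth at or above a set limit in either of two replicates at 10 µM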;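 further: this counterscreen used the strain with wild-type TIM10; 0% = yeast with DMSO and 100% = medium wells lacking yeast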
tim23-1 confirm – tim23-1 mutant yeast growth inhibitors, confirmation, luminescence, single concentration; AID 463218, 2010; inhibition, % at 20 µM; S. cerevisiae tim23-1 growth, BacTiter-Glo luminescence, 24 h; shares compounds with tim23-1 inh; 4,400 compounds, 83% hits;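 active means inhibition above about 39% in either of two replicate wells at 20 µM, limit read from the data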;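 further: temperature-sensitive tim23-1 mutant grown at 25 °C; 0% = DMSO wells with yeast and 100% = medium wells without yeast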
The depositor's hits bear a star; . = no result given. Only some compounds are listed: those with a hit (about 6.3% of all), similar ones and a draw of the others.

SMILES	tim23-1 inh	MPTP inh	TIM10 inh	Mdm2-MdmX inh	tim10-1 inh	tim10-1 conf	tim10 confirm	tim23-1 confirm
COc1ccc2c(c1)CCO[C@]21O[C@H](CCO)C[C@H](O)[C@H]1O	.	0	.	.	.	.	.	.
O=C1Nc2ccccc2/C1=C/c1ccc([N+](=O)[O-])cc1	74*	1	81*	17	56*	62*	81*	59*
Cc1noc(C)c1C(=O)Nc1nc(C23CC4CC(CC(C4)C2)C3)cs1	44	4	48*	36	52*	38*	39*	.
COc1ccc(NC(=O)C2(C)Cc3c(-c4cccc(NC(C)=O)c4)ccnc3O2)cn1 (stereo unspecified)	.	0	.	.	.	.	.	.
O=C(NO)c1ccc(C(=O)N(C2CCCCC2)C2CCCCC2)cc1	64*	1	51*	11	53*	41*	39*	71*
Cc1cccc(/C(N)=N/OC(=O)Cc2cccs2)c1	22	4	4	-18	19	.	.	.
CNc1ncnc2c1ncn2[C@H]1CN(Cc2ccc(OC)cc2)C[C@@H](CO)O1	.	-1	.	.	.	.	.	.
Cc1cc(C(F)F)n2nc(C(=O)Nc3ccc(F)cc3F)nc2n1	8	0	5	13	-8	.	.	.
O=C(O)c1ccc(COc2ccc(/C=N/NC(=O)c3cccs3)cc2)cc1	16	0	2	-7	11	.	.	.
Cc1ccc(-c2nc3ncccc3o2)cc1NC(=O)c1ccc([N+](=O)[O-])o1	84*	-2	83*	44	74*	82*	85*	6
CN(C)CCCNc1nc2cc(-c3cnn(C)c3)sc2c(=O)n1C	.	0	.	.	.	.	.	.
Cc1cccc(C(=O)O/N=C2/CC3CCC2(C)C3(C)C)c1 (stereo unspecified)	59*	0	65*	8	50*	65*	70*	66*
Cc1ccc(-c2cc(-c3cccc(F)c3)n[nH]2)c(O)c1	59*	1	48*	-179	58*	51*	-5	21
CCC(O)(Cc1ccccn1)Cc1ccccn1	.	-2	.	.	.	.	.	.
COCCn1c(SCC(=O)Nc2cccc(NC(C)=O)c2)nc2c([nH]c3ccccc32)c1=O	14	0	2	19	1	.	.	.
N/C(Cc1cccc2ccccc12)=N\OC(=O)c1ccccc1F	67*	3	61*	7	55*	50*	71*	76*
COc1ccc2c(c1)c1nc3ccccc3nc1n2Cc1ccc(OC(C)C)c(OC)c1	18	1	24	-19	20	.	.	.
COc1cc2c(cc1OC)/C(=C/c1ccc(Cl)cc1)C(=O)OC2	55*	-1	2	10	41*	12	.	47*
Cc1ccc(C(=O)Nc2nnc(C3CCCCC3)s2)o1	52*	-2	24	-110	46*	35*	.	45*
COc1ccc(/C=C2/SC(=S)N(CCCC(=O)Nc3ccccc3C(=O)O)C2=O)cc1	28	2	14	-7	19	.	.	.
O=C(O/N=C(\c1ccccc1)c1ccncc1)c1ccccc1F	51*	1	30	9	50*	37*	.	61*
Cc1noc(C)c1C(=O)Nc1nc2ccc(Cl)cc2s1	62*	4	32	1	50*	32*	.	47*
COc1ccccc1C/C(N)=N/OC(=O)COc1ccc2ccccc2c1	52*	0	55*	17	48*	64*	43*	77*
CCc1c(C)c(C#N)c2nc3ccccc3n2c1NCCN(C)C	59*	1	58*	-7	63*	56*	34*	65*
Cc1ccc(S(=O)(=O)N2C[C@H]3[C@H]4C(=O)N(c5ccccc5)C(=O)[C@H]4C[C@H](OC(=O)Nc4cccs4)[C@@]3(O)C2)cc1	.	1	.	.	.	.	.	.

Screening data from PubChem BioAssay.
